From PubChem
DRD3 antagonist: qHTS of D3 Dopamine Receptor Antagonist: qHTS. D(3) dopamine receptor (Homo sapiens), P35462. max response, negative = inhibition, %. actives 2.5% (n = 360,000). D3R cells, DiscoveRx beta-arrestin luminescence, antagonist mode; hits give low values; in the data active means max response below about -50%; further: on the % scale 0 is the no-effect control and ±100 the full control effect
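Cells plated overnight at 1500 cells/well, then exposed to library compounds with dopamine controls for 90 minutes at 37 degrees C. DiscoveRx reagent added for 30–60 minutes at room temperature; luminescence read, quantitative HTS format.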
TRPML1 agonist: qHTS for Agonists of the Human Mucolipin Transient Receptor Potential 1 (TRPML1); Mucolipin-1 (Homo sapiens), Q9GZU1; TRPML1-expressing cells, Ca2+ dye fluorescence, FDSS; activation, % (no concentration beside the values); actives 0.12% (n = 410,000); AID 624414, 2012; in the data active means activation above about 50%; further: 0% is about no effect
Target sequence (Q9GZU1 whole entry, looked up): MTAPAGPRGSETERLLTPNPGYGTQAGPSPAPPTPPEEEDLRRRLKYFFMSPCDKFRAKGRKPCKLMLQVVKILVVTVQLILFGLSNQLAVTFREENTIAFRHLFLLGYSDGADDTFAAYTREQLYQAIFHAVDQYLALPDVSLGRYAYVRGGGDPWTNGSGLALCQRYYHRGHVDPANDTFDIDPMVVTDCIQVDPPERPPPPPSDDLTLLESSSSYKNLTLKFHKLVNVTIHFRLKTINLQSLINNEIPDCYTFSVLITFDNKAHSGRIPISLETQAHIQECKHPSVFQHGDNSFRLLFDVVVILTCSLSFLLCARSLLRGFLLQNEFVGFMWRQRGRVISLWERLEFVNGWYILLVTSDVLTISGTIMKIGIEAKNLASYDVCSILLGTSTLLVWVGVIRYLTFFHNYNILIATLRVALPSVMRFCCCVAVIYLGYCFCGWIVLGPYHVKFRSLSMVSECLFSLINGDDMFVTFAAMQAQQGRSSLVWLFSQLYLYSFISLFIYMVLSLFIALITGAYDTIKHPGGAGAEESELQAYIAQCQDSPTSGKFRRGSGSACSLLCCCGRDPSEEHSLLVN
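Tet-induced TRPML1-DL cells, 1,500 per well, cultured overnight, were loaded with a no-wash Ca2+ dye for 45–90 min. Calcium fluorescence was recorded on the FDSS for 110 s after compound addition, before the EC80 agonist (4 uM 54-4) was added.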
D3 ag: qHTS of D3 Dopamine Receptor Agonist: qHTS | D(3) dopamine receptor (Homo sapiens), P35462 | D3R DiscoveRx beta-arrestin cells, luminescence, 90 min | max activation, % | actives 0.58% (n = 410,000); in the data active means max activation above about 30%; further: 0% is about no effect
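Agonist-mode cell screen: cells plated at 1500/well and incubated overnight at 37 °C, then exposed to library compounds for 90 min at 37 °C. Detection reagent was added for 30–60 min at room temperature, and luminescence was read.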
TRPML1 inh: qHTS for Inhibitors of the Human Mucolipin Transient Receptor Potential 1 (TRPML1); Mucolipin-1 (Homo sapiens), Q9GZU1; TRPML1-inducible cells, Ca2+ dye fluorescence, FDSS; hits give low values; inhibition of EC80 agonist-evoked calcium signal; activity change, negative = inhibition, % (concentration not given with the values); actives 0.02% (n = 390,000); in the data active means activity change below about -50%;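 further: stimulus is agonist 54-4 at its EC80 concentration; on the % scale 0 is the no-effect control and ±100 the full control effect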
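Tet-induced TRPML1-DL cells loaded with Ca8 no-wash calcium dye were read kinetically on FDSS. Compound addition was followed by EC80 agonist 54-4 (4 uM final); inhibition was read over 110 s.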
The depositor's hits bear a star. Rows were chosen to be rich in hits. Some 2.9% of all compounds tested hit in one or more screens of this group.

How did CCOC(=O)C1Nc2ccc(C(F)(F)F)cc2C2c3ccccc3CC12 (configuration not stated) do in these assays?
DRD3 antagonist: -23.5; TRPML1 agonist: 0.4; D3 ag: 0.0; TRPML1 inh: 9.9

What do the screens show for `Cc1ccc(CN(C)C(=O)c2cccc(S(=O)(=O)N3CCCC3)c2)cc1`?
DRD3 antagonist: -9.3; TRPML1 agonist: -1.4; D3 ag: -2.0; TRPML1 inh: 21.0

How did CC1CCN(S(=O)(=O)c2ccc3c(c2)c(=O)c(C(=O)N2CCCCC2)cn3C)CC1 do in these assays?
DRD3 antagonist: 6.9; TRPML1 agonist: 0.0; D3 ag: 34.5*; TRPML1 inh: 10.4

What do the screens show for `c1ccc(SCCOCCN2CCc3ccccc3C2)cc1`?
DRD3 antagonist: -78.2*; TRPML1 agonist: -0.2; D3 ag: -29.4; TRPML1 inh: 6.3

What do the screens show for `O=C1NC(=O)[C@H]2[C@@H]1[C@@H]1C=C[C@H]2C1`?
D3 ag: 3.3

What do the screens show for `CCCc1nc2ccccc2n1CCOc1ccccc1`?
DRD3 antagonist: -62.2*; TRPML1 agonist: 4.5; D3 ag: -5.3; TRPML1 inh: 0.3

How did CN(C)c1ccc(C2C=Cc3ccccc32)c2ccccc12 (configuration not stated) do in these assays?
TRPML1 agonist: -0.9

How did Nc1ccccc1SC(CC(=O)c1ccccc1)c1ccc([N+](=O)[O-])cc1 (configuration not stated) do in these assays?
DRD3 antagonist: -51.4*; TRPML1 agonist: 0.4; D3 ag: -7.0; TRPML1 inh: -6.7

How did Cc1nc(Nc2ccc(Cl)cc2)c2nnn(Cc3ccccc3)c2n1 do in these assays?
DRD3 antagonist: 6.0; TRPML1 agonist: 0.0; D3 ag: 0.6; TRPML1 inh: 0.1

What do the screens show for `COc1cccc(C2C(C(=O)c3cccs3)=C(O)C(=O)N2c2cc(C)on2)c1` (configuration not stated)?
DRD3 antagonist: -55.1*; TRPML1 agonist: -0.1; D3 ag: 10.2; TRPML1 inh: 44.5

What do the screens show for `O=C1C[C@H](c2ccccc2Cl)N1S(=O)(=O)c1ccccc1[N+](=O)[O-]`?
TRPML1 agonist: 1.1; TRPML1 inh: -21.5

Results for COc1cc(NC(=O)Cn2c(=O)n(Cc3ccccc3Cl)c(=O)c3cc(OC)c(OC)cc32)cc(OC)c1 ?
TRPML1 agonist: -0.2; D3 ag: -6.3; TRPML1 inh: 4.6

How did CC(OC(=O)C1CCN(S(=O)(=O)c2ccc(C(C)(C)C)cc2)CC1)C(=O)N(C)C1CCCCC1 (configuration not stated) do in these assays?
DRD3 antagonist: -19.8; TRPML1 agonist: 94.9*; D3 ag: -8.2; TRPML1 inh: -17.0

Results for Cc1nnc(SCC(=O)N2CCC(Cc3ccccc3)CC2)n(N)c1=O ?
DRD3 antagonist: -98.5*; TRPML1 agonist: 0.8; D3 ag: -25.5; TRPML1 inh: -0.6

Results for COc1ccc(C(=O)NC(=S)NNC(=O)c2ccccc2C)cc1 ?
DRD3 antagonist: 9.1; TRPML1 agonist: 9.7; D3 ag: 4.2; TRPML1 inh: -8.8

How did O=C(c1cccc2ccccc12)N1CCN(S(=O)(=O)c2ccccc2)CC1 do in these assays?
TRPML1 agonist: -0.9

What do the screens show for `COc1ccc(OCC(=O)N(Cc2cccc(OC)c2)C2CCS(=O)(=O)C2)cc1` (configuration not stated)?
TRPML1 agonist: -0.8; D3 ag: 10.0; TRPML1 inh: 51.7

Results for Cc1ccc(C)c(C(=O)Cn2ncc(Cl)c(Cl)c2=O)c1 ?
DRD3 antagonist: -27.6; TRPML1 agonist: -1.5; D3 ag: -8.9; TRPML1 inh: 0.9

What do the screens show for `CCOCCCNC(=O)c1ccc(N2CCCC2)c(NS(=O)(=O)c2ccc(C)cc2)c1`?
DRD3 antagonist: -18.7; TRPML1 agonist: 0.8; D3 ag: -3.5; TRPML1 inh: 66.6

Results for N#C/C(=N\Nc1cccc(Cl)c1)C(=O)c1ccccc1 ?
DRD3 antagonist: -85.9*; TRPML1 agonist: 1.9; D3 ag: 6.9; TRPML1 inh: 16.3

What do the screens show for `Cc1cccc(-c2nc(CSc3nncn4c3cc3oc(C)cc34)c(C)o2)c1`?
TRPML1 agonist: 1.5; D3 ag: -2.2; TRPML1 inh: 15.0

Results for OCCC1CN(Cc2ccsc2)CCN1C1CCCC1 (configuration not stated) ?
DRD3 antagonist: -21.2; TRPML1 agonist: 0.1; D3 ag: -22.3; TRPML1 inh: 0.8

How did COC(=O)C(Cc1ccccc1)OS(N)(=O)=O (configuration not stated) do in these assays?
DRD3 antagonist: -57.7*; TRPML1 agonist: -0.2; D3 ag: -11.5; TRPML1 inh: -10.0

Results for COCCNC(=O)C1(C)CCCN(CCOc2ccc(Cl)cc2)C1 (configuration not stated) ?
DRD3 antagonist: -55.1*; TRPML1 agonist: -0.5; D3 ag: -6.3

Results for COc1ccccc1NC(=O)c1cc(-c2ccc(OC)c(OC)c2)nc2ccccc12 ?
DRD3 antagonist: 32.6; TRPML1 agonist: 0.0; D3 ag: 4.4; TRPML1 inh: -1.7

How did Cc1ccc(OCCN2C(=O)c3ccccc3C2=O)c([N+](=O)[O-])c1 do in these assays?
DRD3 antagonist: -68.8*; TRPML1 agonist: -0.2; D3 ag: -16.8; TRPML1 inh: 2.3

Results for O=C(NC1CCCC1)C(c1ccc(F)cc1)N1CCC(O)(c2ccc(Cl)cc2)CC1 (configuration not stated) ?
DRD3 antagonist: -93.0*; D3 ag: -15.3

How did O=C1/C(=C/c2ccccc2)CCc2ccc(Cl)nc21 do in these assays?
DRD3 antagonist: -73.0*; TRPML1 agonist: 0.6; D3 ag: -26.0; TRPML1 inh: 0.8

How did S=Cc1ccc(/C=C/c2ccnc3ccccc23)cc1 do in these assays?
TRPML1 agonist: -0.1

What do the screens show for `COc1ccc2[nH]c3c(c2c1)CCN1C(=O)N([C@@H](C)C(=O)NCc2ccc(C)cc2)C(=O)[C@]31C`?
DRD3 antagonist: 1.7; D3 ag: 31.5*

How did Cc1ccc(C)c(Nc2nn3c(=O)c4ccc(C(=O)NCc5cccs5)cc4nc3s2)c1 do in these assays?
TRPML1 agonist: 1.0; D3 ag: -0.6; TRPML1 inh: 19.8

What do the screens show for `c1ccc2c(c1)OCC(CN1CCCCC1)O2` (configuration not stated)?
D3 ag: -11.0

Results for CCCCN(CCCC)C(=S)N/N=C/c1c(C)[nH]n(-c2ccccc2)c1=O ?
DRD3 antagonist: -104.0*; TRPML1 agonist: 0.1; D3 ag: -41.1; TRPML1 inh: -5.8
